Compound activity as filed in PubChem BioAssay.
RAM inhibit: yeast RAM network inhibition. S. cerevisiae dse1pr::URA3 reporter, 5-FOA growth OD615, 2 d; analog-sensitive cbk1-as2 kinase mutant strain. inhibition, % at 50 µM. actives 1.8% (n = 190,000);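 active means inhibition above a set limit, 3 SD over mean compound inhibition, cut at about 8.4% in these data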;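 further: 0% = DMSO-only wells with no growth and 100% = 10 µM 1-NA-PP1 full growth; inhibition rescues growth on 5-FOA so higher OD means more RAM inhibition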
S1P4 antagonist: antagonists of human S1P4 receptor. actives 0.26% (n = 220,000). O95977. inhibition, % at 4.98 µM. S1P4-expressing cells, antagonist mode, reporter read-out; in the data active means inhibition above about 29%;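 further: 0% = wells stimulated with agonist and 100% = vehicle wells without agonist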
S1P4 agonist: human S1P4 receptor agonism; O95977; S1P4-expressing cell line, agonist reporter assay; activation, % at 4.98 µM; actives 0.35% (n = 220,000); in the data active means activation above about 11%;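 further: 0% = DMSO vehicle and 100% = reference agonist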
Cl transport mod: modulates chloride dependent transport by human KCC2; Q9H2X9; KCC2 cells, thallium flux FluoZin-2 fluorescence; B-score of Tl+ flux slope (higher = more flux/activation; lower = inhibition) at 10 µM; actives 2.2% (n = 190,000);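 active means thallium flux slope and its plate-corrected score both differing from the plate sample mean at a set confidence after two filtering rounds, in either direction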;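 further: slope of fluorescence scaled to starting intensity during 10 to 20 s after thallium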
Target sequence (Q9H2X9 whole entry, looked up): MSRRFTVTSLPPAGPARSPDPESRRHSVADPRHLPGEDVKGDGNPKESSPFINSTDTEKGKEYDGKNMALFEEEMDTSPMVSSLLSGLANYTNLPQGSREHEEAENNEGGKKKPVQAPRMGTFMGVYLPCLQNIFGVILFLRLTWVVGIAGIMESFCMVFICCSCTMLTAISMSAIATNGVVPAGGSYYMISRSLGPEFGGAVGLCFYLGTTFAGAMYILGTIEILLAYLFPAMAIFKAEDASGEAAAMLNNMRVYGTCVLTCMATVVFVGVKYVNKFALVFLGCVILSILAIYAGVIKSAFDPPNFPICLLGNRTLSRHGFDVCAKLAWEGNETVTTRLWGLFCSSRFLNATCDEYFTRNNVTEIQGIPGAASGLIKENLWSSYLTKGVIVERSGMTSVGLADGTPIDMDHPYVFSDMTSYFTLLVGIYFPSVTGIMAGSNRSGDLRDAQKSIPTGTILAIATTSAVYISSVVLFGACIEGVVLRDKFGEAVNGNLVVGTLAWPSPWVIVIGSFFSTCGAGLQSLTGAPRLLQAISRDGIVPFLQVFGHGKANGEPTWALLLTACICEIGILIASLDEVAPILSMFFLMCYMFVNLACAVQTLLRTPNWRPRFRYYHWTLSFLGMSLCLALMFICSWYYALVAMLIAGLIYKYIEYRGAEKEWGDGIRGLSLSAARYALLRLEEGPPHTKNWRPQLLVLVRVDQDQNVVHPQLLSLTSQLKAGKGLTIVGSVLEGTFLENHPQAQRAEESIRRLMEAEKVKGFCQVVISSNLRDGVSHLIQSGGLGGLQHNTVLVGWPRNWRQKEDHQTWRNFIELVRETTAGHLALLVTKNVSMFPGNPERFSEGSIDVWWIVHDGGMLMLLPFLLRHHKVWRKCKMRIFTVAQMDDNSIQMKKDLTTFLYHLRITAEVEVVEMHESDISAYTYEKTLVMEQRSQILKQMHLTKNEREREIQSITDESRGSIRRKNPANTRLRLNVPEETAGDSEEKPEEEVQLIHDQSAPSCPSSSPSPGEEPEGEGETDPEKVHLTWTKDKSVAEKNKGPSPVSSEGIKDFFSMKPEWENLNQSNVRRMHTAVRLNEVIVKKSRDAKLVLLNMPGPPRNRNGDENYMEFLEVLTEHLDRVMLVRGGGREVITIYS
S1P3 antag: antagonists of human S1P3 receptor; Q99500; CHO S1P3 NFAT-BLA reporter, FRET fluorescence, antagonist mode; inhibition, % at 4.98 µM; actives 0.27% (n = 170,000);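 active means inhibition above the plate cutoff, the mean inhibition of test wells on that plate plus 3 SD, cut at about 28% in these data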;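 further: cells challenged with S1P at its EC80 of 0.8 µM; blue over green emission ratio from cleaved BLA substrate after 4 h stimulation; 0% = S1P-stimulated wells and 100% = unstimulated DMSO-only wells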
ROMK mod: human ROMK K+ channel modulation, primary screen; P48048; Tet-inducible ROMK, thallium flux fluorescence; actives lie on both sides; B-score at 10 µM; actives 2% (n = 130,000);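 active means signal ratio slope over the read window, or its plate-corrected B-score, at least 3 SD from the plate mean, either direction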;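 further: B-score of the F/F0 ratio slope over 7 to 12 s after thallium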
* marks the source's active call; other numbers are inactive results. Rows were chosen to be rich in hits. Some 5.1% of all compounds tested hit in one or more screens of this group.

O=C(Cn1nnc2ccccc21)OCC(=O)c1ccccc1 was read as RAM inhibit -1, S1P4 antagonist -12, S1P4 agonist 0, Cl transport mod 3.2* and ROMK mod 0.27.
COC(=O)C(Cc1ccccc1)NC(=O)c1cccc(S(=O)(=O)N(C)C)c1 (centres undefined) was read as RAM inhibit 1, S1P4 antagonist 1, S1P4 agonist 7, Cl transport mod -1.2, S1P3 antag -7 and ROMK mod 0.37.
`CCc1ccc(-n2cccc2/C=C2/C(=N)N3C(=NC2=O)SN=C3S(C)(=O)=O)cc1` gave RAM inhibit 11*, S1P4 antagonist -2, S1P4 agonist 1, Cl transport mod -5.4*, S1P3 antag 11 and ROMK mod 0.16.
Screening CC(C)CC(c1nnnn1CCc1ccccc1)N1CCC(C(N)=O)CC1 (centres undefined) returned RAM inhibit 0, S1P4 antagonist -5, S1P4 agonist 1, Cl transport mod 0.045 and ROMK mod 0.61.
Screening O=C(NCc1ccc(F)cc1)c1nc(-c2cccs2)no1 returned RAM inhibit 8.5*, S1P4 antagonist -9, S1P4 agonist 2, Cl transport mod -0.52, S1P3 antag -12 and ROMK mod 0.073.
For COc1ccccc1-c1nc(C#N)c(N2CCc3ccccc3C2)o1 the results were RAM inhibit 10*, S1P4 antagonist 0, S1P4 agonist 0, S1P3 antag -7 and ROMK mod -0.29.
Screening O=C1c2cccc3c([N+](=O)[O-])ccc(c23)C(=O)N1c1nccs1 returned RAM inhibit 3, S1P4 antagonist 99*, S1P4 agonist 0, Cl transport mod -0.56 and ROMK mod -0.0049.
Screening CCOC(=O)c1cnc(-c2ccccc2)nc1Oc1ccc(Cl)c(Cl)c1 returned RAM inhibit 5, S1P4 antagonist -7 and S1P4 agonist -1.
`COc1ccc(O)c(C(=O)CC(=O)c2ccccc2)c1` gave RAM inhibit 2, S1P4 antagonist -8, S1P4 agonist -2, Cl transport mod 22* and S1P3 antag 18.
`C=C(C)C1CC=C(C)/C(=N/NC(=O)COc2cccc3ccccc23)C1` (centres undefined) gave RAM inhibit 4, S1P4 antagonist -17, S1P4 agonist 2, Cl transport mod -0.61 and ROMK mod -0.12.
For Cc1cc(C(F)(F)F)c2c(=O)[nH]c(=O)n(Cc3ccccc3)c2n1 the results were RAM inhibit 2, S1P4 antagonist 6, S1P4 agonist -3, Cl transport mod -4.3* and S1P3 antag -14.
Screening Brc1ccc(NCc2cccc3ccccc23)nc1 returned RAM inhibit 2, S1P4 antagonist -6, S1P4 agonist 3 and ROMK mod 0.083.
Screening Cc1ccc(NC(=O)CSc2nnc(-c3cnccn3)n2Cc2ccco2)cc1 returned RAM inhibit 3, S1P4 antagonist 2, S1P4 agonist -1, Cl transport mod -0.27 and S1P3 antag 14.
CCCCC(=O)Nc1ccc2c(c1)nc(CCN1CCN(C)CC1)n2C was read as S1P4 antagonist -14, S1P4 agonist 1, Cl transport mod 0.78 and S1P3 antag -1.
`CSc1cccc(NC(=O)CCCOc2ccc(Cl)cc2Cl)c1` gave RAM inhibit 11*, S1P4 antagonist 8, S1P4 agonist 0, Cl transport mod 1.5, S1P3 antag 6 and ROMK mod 0.2.
`COc1ccc(-c2noc(N(C)CC(=O)Nc3cccc(C(F)(F)F)c3)n2)cc1` gave RAM inhibit 10*, S1P4 antagonist -5, S1P4 agonist 1, Cl transport mod 0.38 and S1P3 antag -19.
Screening CNC(=O)c1ccccc1Sc1ccccc1C#N returned RAM inhibit 2, S1P4 antagonist 5, S1P4 agonist -1, Cl transport mod 0.27, S1P3 antag 9 and ROMK mod 1.1.
`Cc1cc(NC(=O)c2cc3n(n2)C(C(F)(F)F)CC(c2ccc(Cl)c(Cl)c2)N3)no1` (centres undefined) gave RAM inhibit 0, S1P4 antagonist 15, S1P4 agonist -1, Cl transport mod -0.66, S1P3 antag 55* and ROMK mod -1.3.
For Cn1cccc1/C=N/n1c(-c2ccccc2)n[nH]c1=S the results were RAM inhibit 0, S1P4 antagonist 3, S1P4 agonist 0 and Cl transport mod 1.7.
`COC(=O)c1cc(NC(=O)c2ccccc2)c(=O)oc1/C=C/Nc1ccc(Oc2ccccc2)cc1` gave RAM inhibit 6, S1P4 antagonist -5, S1P4 agonist 2, Cl transport mod inactive, S1P3 antag 2 and ROMK mod -4.5*.
O=C(COC(=O)c1ccccn1)Nc1nc(-c2cccc([N+](=O)[O-])c2)cs1 was read as S1P4 antagonist 16, S1P4 agonist -1, Cl transport mod 0.72, S1P3 antag -7 and ROMK mod -0.0045.
For O=C(CSc1nnc(-c2ccc(Br)o2)n1Cc1ccccc1)c1ccccc1F the results were RAM inhibit 5, S1P4 antagonist 0, S1P4 agonist -1, Cl transport mod -0.051, S1P3 antag 58* and ROMK mod 0.72.
COc1cc(/C=N/NC(=O)c2cccnc2)ccc1OCC(=O)N1CCOCC1 was read as RAM inhibit 2, S1P4 antagonist -19, S1P4 agonist 0, Cl transport mod 0.86 and S1P3 antag -7.
`O=C(Nc1ccc2nc3n(c(=O)c2c1)CCCC3)c1cccc([N+](=O)[O-])c1` gave RAM inhibit 8.8*, S1P4 antagonist -15, S1P4 agonist 2, Cl transport mod -0.36 and S1P3 antag -5.
Screening CCCCCCCOc1ccc(-c2ccc(C#N)cn2)cc1 returned RAM inhibit 10*, S1P4 antagonist -2, S1P4 agonist 0, Cl transport mod -1.2, S1P3 antag -1 and ROMK mod 0.25.
`S=c1[nH]nc(-c2ccc(Br)o2)n1Cc1ccccc1` gave RAM inhibit 2, S1P4 antagonist -6, S1P4 agonist -2, Cl transport mod 3.4* and ROMK mod 0.49.
`Cc1ccc(-n2cccc2/C=C2/C(=N)N3C(=NC2=O)SN=C3S(C)(=O)=O)cc1` gave RAM inhibit 8, S1P4 antagonist 0, S1P4 agonist 2, Cl transport mod -3.7, S1P3 antag 1 and ROMK mod -0.23.
Screening CC(=O)Nc1ccc(/C=C(\C#N)C(=O)NC2CCCCC2C)cc1 (centres undefined) returned RAM inhibit 3, S1P4 antagonist 6, S1P4 agonist 2, Cl transport mod -1.6, S1P3 antag -5 and ROMK mod -0.095.
`CCn1c(SCC(N)=O)nc2sc3c(c2c1=O)CCCC3` gave RAM inhibit 3, S1P4 antagonist 15, S1P4 agonist -1 and Cl transport mod 60*.
For O=C(NC(=S)N1CCOCC1)C12CC3CCC(CC(C3)C1)C2 the results were RAM inhibit 0, S1P4 antagonist -11, S1P4 agonist -2, Cl transport mod 2.6 and S1P3 antag -1.
